Assay results published in PubChem BioAssay.
Active and inactive are the calls of the source.

Tests used:
Albumin (Bos taurus) = Albumin (Bos taurus) (UniProt P02769); experiment: bovine serum albumin binders on microarray, profiling panel, artefact control for SMM control protein annotation, biochemical, small-molecule microarray, Alexa647 label, 635/667 nm fluorescence (AID 1118); conditions: BSA-A647 binding, fluorescence 635 nm, higher = more signal;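 note: score merges 667 nm emission intensity and signal-to-noise per printed compound spot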
[1] = small-molecule microarray binders of probe aXIP, primary screen, biochemical, NeuroSMM set, 635/667 nm fluorescence (AID 1119); conditions: higher = more signal, called active from +8 up or from −8 down;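 note: probe is the protein aXip251-270 applied at 1 µg/mL to compound-printed slides; binding of probe to printed compounds measured as 667 nm fluorescence plus signal to noise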
[2] = small-molecule binders of probe aNOTCH3, primary screen, biochemical, small-molecule microarray, 635/667 nm fluorescence (AID 1120); conditions: higher = more signal;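 note: probe is a biotin-tagged antibody raised against NOTCH3 rather than NOTCH3 protein; score merges spot fluorescence near 667 nm with spot signal to noise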
[3] = small-molecule binders of probe aNOTCH2, primary screen, biochemical, small-molecule microarray, 635/667 nm fluorescence (AID 1121); conditions: higher = more signal;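 note: score merges feature fluorescence read at 667 nm with its signal to noise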
[4] = target: Carbonic anhydrase 2 (Homo sapiens) (UniProt P00918); experiment: CAII small-molecule binders, profiling panel, biochemical, small-molecule microarray, Alexa647-labelled CAII (AID 1122); conditions: CAII-A647 binding fluorescence, higher = more signal
[5] = COS7 lysate on small-molecule microarray, probe aHis, 635 nm (AID 1123); conditions: COS7 cell lysate, fluorescence, higher = more signal;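 note: z-score combines 667nm fluorescence intensity with signal-to-noise per printed compound spot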
[6] = compound binding in COS7 lysate, probe aLAP1, primary screen, cell lysate, small-molecule microarray (AID 1124); conditions: probe aLAP1, fluorescence, higher = more signal;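 note: lysate comes from COS7 cells expressing LAP1 and is applied at 0.3 µg/mL; score merges spot fluorescence near 667 nm with signal-to-noise over triplicate slides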
Sam68 (KHDRBS1) = experiment: Sam68 small-molecule binders, primary screen, biochemical, small-molecule microarray, 635 nm fluorescence (AID 1125); conditions: small-molecule microarray binding, higher = more signal;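 note: score merges 667 nm channel intensity with signal to noise over triplicate slides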
[7] = tested on: Chordin-like protein 2 (CHRDL2); experiment: CHRDL2 small-molecule binders, primary screen, biochemical, small-molecule microarray, 635 nm fluorescence (AID 1126); conditions: small-molecule microarray binding, fluorescence 635 nm; higher = more signal;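 note: printed compound slides probed with Chrdl2 protein at 4 µg/mL for 1 h at 4 C; score merges 667 nm emission intensity with signal to noise over three replicate slides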
[8] = target: Concanavalin-A (Canavalia ensiformis) (UniProt P02866); experiment: ConA small-molecule binders, primary screen, artefact control for SMM control protein annotation, biochemical, small-molecule microarray, Alexa647 label, 635 nm (AID 1127); conditions: ConA-A647 binding fluorescence, higher = more signal;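 note: z combines 667 nm emission intensity with signal-to-noise across three replicate slides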
[9] = anti-His antibody binders, primary screen, artefact control for SMM control protein annotation, biochemical, small-molecule microarray, 635 nm fluorescence (AID 1128); conditions: anti-His Alexa647 antibody binding, higher = more signal;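 note: score merges feature fluorescence with signal-to-noise for each printed compound spot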
[10] = tested on: Human papillomavirus type 1a E7 protein (residues 1-88); experiment: HPV1a E7 small-molecule binders, primary screen, biochemical, small-molecule microarray, residues 1-88, 635 nm (AID 1129); conditions: small-molecule microarray binding, fluorescence 635 nm; higher = more signal
[11] = target: Focal adhesion kinase 1 (Homo sapiens) (UniProt Q05397); experiment: small-molecule microarray binders of FAK, primary screen, biochemical, 635/667 nm fluorescence, BSA, DTT (AID 1130); conditions: PTK2 binding, 635 nm fluorescence, higher = more signal;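 note: composite of spot emission at 667 nm and signal to noise over triplicate slides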
[12] = tested on: Fibrinogen (Alexa647-labelled); experiment: fibrinogen binders on compound microarrays, profiling panel, artefact control for SMM control-protein annotation, biochemical, small-molecule microarray, 635/667 nm fluorescence (AID 1131); conditions: fibrinogen-A647 binding fluorescence, higher = more signal;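 note: z-score merges 667 nm fluorescence with per-spot signal-to-noise over triplicate slides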
[13] = target: Follistatin (Homo sapiens) (UniProt P19883); experiment: follistatin binders on small-molecule microarrays, primary screen, biochemical, small-molecule microarray, 635/667 nm fluorescence (AID 1132); conditions: FST binding, 635 nm fluorescence, higher = more signal
[14] = target: Fibroblast growth factor 2 (Homo sapiens) (UniProt P09038); experiment: FGF2 binders on small-molecule microarrays, primary screen, biochemical, small-molecule microarray, 635/667 nm fluorescence (AID 1133); conditions: small-molecule microarray binding, FGF2, fluorescence 635/667; higher = more signal
[15] = mitochondrial membrane potential change in A549 cells, profiling panel, cell-based, JC-1 fluorescence, basal, 24 h, 100 nL (AID 1138); conditions: higher = more signal;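 note: A549 lung adenocarcinoma cells under basal conditions with no added stimulus; test concentration not given here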
Lefty1 = Lefty1 binders on small-molecule microarrays, primary screen, biochemical, small-molecule microarray, 635/667 nm fluorescence (AID 1139); conditions: small-molecule microarray binding, fluorescence 635/667; higher = more signal
[16] = tested on: wheat germ agglutinin (Triticum aestivum), Alexa647-labelled; experiment: wheat germ agglutinin binders on compound microarrays, profiling panel, artefact control for SMM control-protein annotation, biochemical, small-molecule microarray, 635/667 nm fluorescence (AID 1140); conditions: WGA-A647 binding, 635 nm fluorescence, higher = more signal;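 note: score merges 667 nm feature emission with signal to noise over triplicate slides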
[17] = target: Luciferin 4-monooxygenase (Photinus pyralis) (UniProt P08659); experiment: firefly luciferase enzyme inhibitors, primary screen, biochemical, luminescence, purified enzyme, 2006 set (AID 1141); conditions: SteadyGlo luminescence, 30 min, higher = more signal, called active from +8 up or from −8 down;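 note: cell-free assay with purified firefly luciferase at 100 ng per well in PBS; test concentration not given here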
Sequence of Luciferin 4-monooxygenase (Photinus pyralis) (P08659 whole entry, looked up): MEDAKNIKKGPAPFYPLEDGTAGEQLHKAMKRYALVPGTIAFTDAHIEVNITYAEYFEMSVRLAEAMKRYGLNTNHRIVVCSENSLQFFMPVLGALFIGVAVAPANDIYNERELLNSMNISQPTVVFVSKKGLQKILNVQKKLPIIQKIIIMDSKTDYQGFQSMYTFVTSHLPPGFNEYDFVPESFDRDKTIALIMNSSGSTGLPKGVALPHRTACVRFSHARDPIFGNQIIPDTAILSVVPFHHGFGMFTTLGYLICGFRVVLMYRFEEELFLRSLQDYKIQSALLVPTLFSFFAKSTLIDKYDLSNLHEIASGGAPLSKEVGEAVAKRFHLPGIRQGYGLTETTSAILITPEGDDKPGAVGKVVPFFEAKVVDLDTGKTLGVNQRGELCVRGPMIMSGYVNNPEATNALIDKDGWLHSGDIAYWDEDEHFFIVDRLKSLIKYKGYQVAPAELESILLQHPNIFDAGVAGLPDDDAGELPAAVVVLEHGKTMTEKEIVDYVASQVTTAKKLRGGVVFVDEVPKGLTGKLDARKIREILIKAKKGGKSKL

Sequence of Albumin (Bos taurus) (P02769 whole entry, looked up): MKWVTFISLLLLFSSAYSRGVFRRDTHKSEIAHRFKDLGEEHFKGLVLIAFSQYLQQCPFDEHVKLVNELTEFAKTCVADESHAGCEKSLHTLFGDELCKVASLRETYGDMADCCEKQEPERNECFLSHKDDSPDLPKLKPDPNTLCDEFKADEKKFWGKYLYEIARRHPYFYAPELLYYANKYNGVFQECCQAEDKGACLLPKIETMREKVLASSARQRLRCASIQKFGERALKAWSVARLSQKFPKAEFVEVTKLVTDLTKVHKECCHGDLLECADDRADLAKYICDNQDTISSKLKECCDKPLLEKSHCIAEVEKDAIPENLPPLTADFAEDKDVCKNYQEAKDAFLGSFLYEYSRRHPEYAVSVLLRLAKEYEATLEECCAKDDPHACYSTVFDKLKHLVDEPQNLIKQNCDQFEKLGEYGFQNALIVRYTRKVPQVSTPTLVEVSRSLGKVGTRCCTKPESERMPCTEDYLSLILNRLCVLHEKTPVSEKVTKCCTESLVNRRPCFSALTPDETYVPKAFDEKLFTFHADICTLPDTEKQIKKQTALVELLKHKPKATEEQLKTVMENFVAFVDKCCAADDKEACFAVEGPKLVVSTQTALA
Sequence of Concanavalin-A (Canavalia ensiformis) (P02866 whole entry, looked up): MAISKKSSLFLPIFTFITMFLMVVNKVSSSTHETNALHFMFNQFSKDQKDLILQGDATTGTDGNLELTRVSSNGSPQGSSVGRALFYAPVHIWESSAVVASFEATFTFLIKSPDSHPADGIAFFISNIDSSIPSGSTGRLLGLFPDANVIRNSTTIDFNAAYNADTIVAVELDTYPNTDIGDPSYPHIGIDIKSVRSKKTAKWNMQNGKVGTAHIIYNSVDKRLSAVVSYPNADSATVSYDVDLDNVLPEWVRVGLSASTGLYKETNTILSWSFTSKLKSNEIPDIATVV
Sequence of Fibroblast growth factor 2 (Homo sapiens) (P09038 whole entry, looked up): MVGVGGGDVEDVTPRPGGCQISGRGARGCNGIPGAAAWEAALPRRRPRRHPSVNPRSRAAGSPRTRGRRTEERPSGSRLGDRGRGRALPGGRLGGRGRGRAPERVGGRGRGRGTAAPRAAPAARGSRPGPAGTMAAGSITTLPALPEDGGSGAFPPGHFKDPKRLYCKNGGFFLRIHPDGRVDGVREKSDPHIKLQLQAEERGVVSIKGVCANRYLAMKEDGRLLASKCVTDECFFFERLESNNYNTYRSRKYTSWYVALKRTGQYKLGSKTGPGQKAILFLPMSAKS
Sequence of Follistatin (Homo sapiens) (P19883 whole entry, looked up): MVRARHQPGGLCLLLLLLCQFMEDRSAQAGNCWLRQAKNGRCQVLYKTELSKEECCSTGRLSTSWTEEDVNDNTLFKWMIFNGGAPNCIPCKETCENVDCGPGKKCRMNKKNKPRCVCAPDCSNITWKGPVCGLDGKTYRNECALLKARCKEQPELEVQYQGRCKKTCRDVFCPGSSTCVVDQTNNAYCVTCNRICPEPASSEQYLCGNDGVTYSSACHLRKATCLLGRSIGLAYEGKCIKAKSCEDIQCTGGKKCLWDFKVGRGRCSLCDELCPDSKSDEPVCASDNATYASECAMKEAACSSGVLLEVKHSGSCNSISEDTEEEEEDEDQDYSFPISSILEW
Sequence of Focal adhesion kinase 1 (Homo sapiens) (Q05397 whole entry, looked up): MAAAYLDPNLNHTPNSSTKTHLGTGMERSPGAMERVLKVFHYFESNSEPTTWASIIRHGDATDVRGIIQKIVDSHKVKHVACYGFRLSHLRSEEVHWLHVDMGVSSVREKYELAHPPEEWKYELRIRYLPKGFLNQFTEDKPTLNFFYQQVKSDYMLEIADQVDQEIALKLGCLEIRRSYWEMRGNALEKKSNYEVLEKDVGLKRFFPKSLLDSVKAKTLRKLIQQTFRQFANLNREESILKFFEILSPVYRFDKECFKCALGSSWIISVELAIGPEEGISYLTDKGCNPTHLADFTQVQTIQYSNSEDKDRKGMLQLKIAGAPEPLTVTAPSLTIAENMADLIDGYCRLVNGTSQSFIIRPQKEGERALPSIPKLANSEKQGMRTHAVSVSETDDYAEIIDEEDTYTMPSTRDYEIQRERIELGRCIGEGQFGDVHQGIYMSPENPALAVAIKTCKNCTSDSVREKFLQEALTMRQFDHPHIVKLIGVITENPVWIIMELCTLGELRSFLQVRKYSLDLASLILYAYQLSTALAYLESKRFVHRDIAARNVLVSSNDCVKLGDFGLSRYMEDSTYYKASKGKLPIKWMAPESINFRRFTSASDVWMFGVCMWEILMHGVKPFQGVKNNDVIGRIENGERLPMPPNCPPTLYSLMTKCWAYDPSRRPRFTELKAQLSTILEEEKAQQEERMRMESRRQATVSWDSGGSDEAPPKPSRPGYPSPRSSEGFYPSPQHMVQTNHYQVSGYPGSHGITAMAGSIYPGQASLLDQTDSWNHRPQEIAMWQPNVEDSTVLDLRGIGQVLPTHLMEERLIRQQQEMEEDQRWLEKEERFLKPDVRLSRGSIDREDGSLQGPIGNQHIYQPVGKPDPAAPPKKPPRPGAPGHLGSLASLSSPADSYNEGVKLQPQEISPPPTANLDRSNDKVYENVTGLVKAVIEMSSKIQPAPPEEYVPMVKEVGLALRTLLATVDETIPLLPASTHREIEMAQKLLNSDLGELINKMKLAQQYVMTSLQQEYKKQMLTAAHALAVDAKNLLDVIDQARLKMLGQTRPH

Compound	composite z-score (Albumin (Bos taurus))	composite Z-score [1]	composite z-score [2]	composite z-score [3]	composite z-score [4]	composite z-score [5]	composite z-score [6]	composite z-score (Sam68 (KHDRBS1))	composite z-score [7]	composite z-score [8]	composite z-score [9]	composite z-score [10]	composite z-score [11]	composite z-score [12]	composite z-score [13]	composite z-score [14]	z-score [15]	composite z-score (Lefty1)	composite z-score [16]	z-score [17]
CCCCC#C[C@@H]1C=C[C@H](Oc2ccc(C(=O)OC)cc2)[C@@H](COC(=O)OCC)O1	0.109	-0.0877 (inactive)	-0.106	-0.0578	0.39	0.205	0.0053	0.769	0.978	0.64	0.516	0.459	-0.0377	0.531	0.974	0.585	-0.896	0.309	0.276	-3.64 (inactive)
CC(C)=NOC[C@@H](C)[C@H](OCc1ccccc1)C(C)C	-0.0998	0.317 (inactive)	-0.165	-0.206	-0.389	-0.616	-0.228	-1.61	0.0109	-0.0651	0.164	-1.56	-0.15	-0.22	-0.476	-0.229	-0.375	-0.458	-0.351	-1.4 (inactive)
O=C1[C@H]2[C@H]3[C@H](O)[C@H](O)CC(=NOCc4ccccc4)[C@@H]3CC[C@H]2C(=O)N1c1ccc(F)cc1F	0.137	-0.155 (inactive)	0.0303	-0.157	0.243	0.0305	-0.294	-0.806	0.0594	0.175	-0.0523	-0.406	0.757	0.416	0.072	0.359	-0.332	-0.0459	-0.141	0.0336 (inactive)
C[n+]1ccc(-c2ccc(CO)cc2)cc1	-0.619	2.7 (inactive)	-0.0377	-0.157	0.68	-0.702	0.372	0.364	1.54	1.11	0.658	-0.676	-0.332	-0.168	1.55	1.35	-0.666	1.61	1.48	-0.288 (inactive)
CO[C@H]1COC(=O)[C@H](C)NC(=O)CC=C[C@@H](C)[C@H](OC)COC(=O)[C@@H](OCc2ccccc2)C=C[C@@H]1C	-0.744	-0.0157 (inactive)	-0.068	-0.0657	-0.722	-0.724	-0.198	-0.206	1.06	-0.909	-0.435	-0.611	-0.329	0.029	1.21	0.618	0.805	0.529	-1.25	-0.231 (inactive)
CC(C)C[C@H](NC(=O)CCC1CC(OC(=O)NCc2cccc3ccccc23)CC2(CCCC(COC(=O)NCc3ccccc3)O2)O1)C(=O)NCC(c1ccccc1)c1ccccc1 (stereo not given in full)	0.163	-0.0662 (inactive)	0.0876	-0.234	0.404	0.743	1.09	1.31	0.546	0.347	0.231	1.13	0.383	0.803	0.909	1.27	1.09	1.07	0.493	0.43 (inactive)
COC(=O)CC=C[C@@H](C)[C@@H](C=NO[C@@H](C)c1cn([C@H](CO)Cc2ccccc2)nn1)OC	0.943	-0.452 (inactive)	-0.0069	-0.103	-0.225	-0.274	0.137	0.695	0.664	-0.61	2.93	0.168	-0.0296	0.578	0.293	0.411	0.269	0.579	0.084	-2.11 (inactive)
C[C@@H]1CC[C@H]2C(=O)O[C@@H](COc3ccc(C(C)(C)C)cc3)CN2[C@@H]1c1ccc(Br)cc1	0.0192	-0.695 (inactive)	-0.21	-0.14	-0.408	-0.0056	-0.239	-0.558	-0.614	-0.619	2.71	-0.741	0.225	0.172	-0.0473	-0.62	0.841	-0.255	-0.383	-0.864 (inactive)
CO[C@H]1COC(=O)CCC[C@@H](C)[C@H](OC)COC(=O)[C@@H]2CCCN2C(=O)CC=C[C@@H]1C	-0.695	0.215 (inactive)	-0.0074	-0.132	-0.465	-0.776	0.324	-0.113	1.46	-0.232	-0.278	-0.779	-0.682	-0.759	1.33	1.18	-0.738	1.44	-0.207	1.19 (inactive)
CCc1cc2c(nc1CC)CCN(CCC(C)=NO[C@H](C)c1cn([C@@H]3COC[C@H]3O)nn1)C2	-0.559	0.577 (inactive)	-0.005	-0.0554	0.202	-0.394	0.111	0.325	0.61	-0.178	-0.0963	-0.139	-0.162	0.522	0.523	0.305	0.537	0.204	0.199	0.221 (inactive)
